Only a sample is shown.
aSyn 5UTR act: Activators working through SNCA 5'UTR binding (MLPCN). alpha-synuclein 5'UTR reporter, activators screen. activity score, % (tested at 7.5 µM), hits read low. actives 7.1% (n = 300,000). AID 1814; in the data active means activity score below about -60%
Active calls of the source: *.

Results for Cc1ccc(OCc2nc(-c3ccccc3)no2)cc1 ?
aSyn 5UTR act: -121.5*

How did O=c1[nH]c(COc2ccc(Cl)cc2Br)nc2ccccc12 do in these assays?
aSyn 5UTR act: -123.1*

How did COC(=O)c1ccc(NC(=O)C(=O)c2cccn2C)cc1 do in these assays?
aSyn 5UTR act: -109.1*

What do the screens show for `COc1ccc(C(=O)NCCc2ccccc2)cc1OC`?
aSyn 5UTR act: -96.5*

Results for c1cncc(-c2noc(-c3ccco3)n2)c1 ?
aSyn 5UTR act: -90.5*

Results for O=C(N/N=C/C(Br)=C/c1ccccc1)NC1CCCCC1 ?
aSyn 5UTR act: -84.7*

What do the screens show for `CN(C(=O)COC(=O)c1ccc(Cl)cc1N)C1CCCCC1`?
aSyn 5UTR act: -81.8*

Results for Cc1nc2cc(Nc3nnc(-c4ccccc4)c4ccccc34)ccc2n1C ?
aSyn 5UTR act: -109.6*

Results for CCCCc1c(C)nc2cc(-c3ccco3)[nH]n2c1=O ?
aSyn 5UTR act: -68.1*

How did S=C(N/N=C/c1ccco1)NC1CC2CCC1C2 (stereo not drawn) do in these assays?
aSyn 5UTR act: -89.5*

What do the screens show for `Cc1cccc2c(=O)c(C(=O)NCc3cccs3)c[nH]c12`?
aSyn 5UTR act: -110.4*

What do the screens show for `O=C(O)c1ccc(N=Nc2c(O)[nH]c3ccc(Br)cc23)cc1`?
aSyn 5UTR act: -188.3*

What do the screens show for `COC(=O)C1=C(NC(=O)c2ccc(C)c(C)c2)CCS1`?
aSyn 5UTR act: -76.3*

What do the screens show for `CCc1ccc(C(=O)CN2CCSC2=N)cc1`?
aSyn 5UTR act: -108.7*

Results for COc1cccc2cc(-c3nc4ccccc4o3)c(=O)oc12 ?
aSyn 5UTR act: -169.3*

Results for Cc1ccc(Cn2cc(-c3ccccc3)nn2)cc1 ?
aSyn 5UTR act: -123.6*

Results for O=C(Nc1ccc(N2CCCC2)c(Cl)c1)c1cccnc1 ?
aSyn 5UTR act: -111.9*

Results for O=C(Nc1ccc2c(c1)OCCO2)c1cccc(Br)c1 ?
aSyn 5UTR act: -150.4*

How did CCCCN1C(=O)C(=O)N(CC(=O)N2N=C3/C(=C/c4ccco4)CCCC3C2c2ccco2)C1=O (stereo not drawn) do in these assays?
aSyn 5UTR act: -86.3*

What do the screens show for `Cc1c(C(=O)NCC2CCCO2)oc2ccc(Br)cc12` (stereo not drawn)?
aSyn 5UTR act: -81.7*

What do the screens show for `O=C(Nc1ccc(-c2nnn(CC(=O)N3CCN(C(=O)c4ccco4)CC3)n2)cc1)c1ccccc1F`?
aSyn 5UTR act: -71.0*

Results for O=C(CCCN1C(=O)/C(=C/c2ccccc2Cl)SC1=S)NNC(=O)c1ccc(Cl)cc1 ?
aSyn 5UTR act: 64.7

How did CCCCc1nc2cc(C(=O)N3CCCC3)ccc2o1 do in these assays?
aSyn 5UTR act: -89.7*

Results for COc1ccccc1C1=NOC(C)(c2sc(-c3ccc(Cl)cc3)nc2C)C1 (stereo not drawn) ?
aSyn 5UTR act: -69.8*

What do the screens show for `CN(N=Nc1cccc([N+](=O)[O-])c1)c1cccc([N+](=O)[O-])c1`?
aSyn 5UTR act: -82.4*

What do the screens show for `CC(=O)c1ccc(NC(=O)C(C)NCc2ccccc2Cl)cc1` (stereo not drawn)?
aSyn 5UTR act: -78.2*

How did Cc1cc(-c2ccc(Br)cc2)n[nH]1 do in these assays?
aSyn 5UTR act: -119.6*

Results for COc1ccc2[nH]c(=O)c(CNc3ccccc3C)cc2c1 ?
aSyn 5UTR act: -93.8*

What do the screens show for `COc1cc(O)c2c(=O)c(-c3ccc(O[C@@H]4O[C@H](CO)[C@@H](O)[C@H](O)[C@H]4O)cc3)coc2c1`?
aSyn 5UTR act: -155.3*

Results for Nc1nc(NC(=O)c2cccs2)nn1-c1ccccc1 ?
aSyn 5UTR act: -115.3*

How did Cc1ccc(SCC(=O)Nc2nccs2)cc1 do in these assays?
aSyn 5UTR act: -107.3*

What do the screens show for `CCCC[n+]1ccn(C2=C([O-])c3ccccc3C(=O)/C2=N\S(=O)(=O)c2ccc(Cl)cc2)c1`?
aSyn 5UTR act: 66.0

How did Cc1cccc(OCCn2c(=O)oc3ccc(C)cc32)c1 do in these assays?
aSyn 5UTR act: -110.4*

How did COCCn1cnnc1SCC(=O)Nc1ccccc1C(=O)Nc1ccc2c(c1)OCO2 do in these assays?
aSyn 5UTR act: -69.9*

Results for Cc1cc(OCC(=O)N(C)C2CCCCC2)cc(C)c1Cl ?
aSyn 5UTR act: -67.7*

Results for CCOc1ccc(N2C(=O)c3ccccc3C2O)cc1 (stereo not drawn) ?
aSyn 5UTR act: -96.0*

Results for COc1ccc(C(=O)Nn2c(SCC(=O)NCc3ccccc3)nc3ccccc3c2=O)cc1 ?
aSyn 5UTR act: 76.9

What do the screens show for `CN=c1sc(C(=O)Nc2cccc(Cl)c2)cc(=O)n1C`?
aSyn 5UTR act: -139.7*

Results for FC(F)(F)c1cnc(COc2ccc(Cl)cc2Cl)c(Cl)c1 ?
aSyn 5UTR act: -81.8*

Results for COc1ccc(CCn2c(=N)c(C(=O)NC3CCCC3)cc3c(=O)n4ccccc4nc32)cc1OC ?
aSyn 5UTR act: -61.9*

Results for Clc1ccccc1N1CCN(Cc2c[nH]c3ccccc23)CC1 ?
aSyn 5UTR act: 64.1

What do the screens show for `COc1cc(NC(=O)COc2ccccc2C)ccc1NC(=O)c1ccco1`?
aSyn 5UTR act: -67.7*

What do the screens show for `CC1CCCCN1C(=O)c1cc(-c2ccc3c(c2)OCO3)on1` (stereo not drawn)?
aSyn 5UTR act: -86.9*

How did Cc1ccc(Nc2ncccc2C(=O)O)cc1C do in these assays?
aSyn 5UTR act: -104.0*

Results for Cc1ccc2c(COC(=O)C34CC5CC(CC(C5)C3)C4)cc(=O)oc2c1 ?
aSyn 5UTR act: -152.3*

What do the screens show for `N#Cc1nc(-c2ccccc2Cl)oc1N1CCCCC1`?
aSyn 5UTR act: -68.9*

What do the screens show for `COc1ccc(CN(C)CC(=O)Nc2ccccc2-c2ccccc2)c(OC)c1`?
aSyn 5UTR act: 46.2

Results for N/C(=N\OC(=O)Cc1cccc2ccccc12)c1ccccn1 ?
aSyn 5UTR act: -156.0*

What do the screens show for `CS(=O)(=O)c1sc(C#N)c2c1C(=O)CC(c1ccccc1)C2` (stereo not drawn)?
aSyn 5UTR act: 81.1

Results for COc1ccccc1N1CCN(/N=C/c2ccc([N+](=O)[O-])cc2)CC1 ?
aSyn 5UTR act: -159.4*

How did CC(C)(C)c1ccc(C(=O)Nc2ccccc2Cl)cc1 do in these assays?
aSyn 5UTR act: -88.0*

Results for O=C(COc1ccc(Br)cc1Br)NC(=O)NC1CCCC1 ?
aSyn 5UTR act: -236.9*

What do the screens show for `CCCCOC(=O)c1ccc(NC(=O)c2c(Cl)ccc(Cl)c2OC)cc1`?
aSyn 5UTR act: -65.5*

Results for Cc1csc(NC(=O)CSc2nnc(-c3ccncc3)o2)n1 ?
aSyn 5UTR act: -99.4*

What do the screens show for `COc1ccccc1OCC#CCSc1ncccn1`?
aSyn 5UTR act: -80.6*

What do the screens show for `CC(C)(C)c1ccc(-n2ncc3c2CCCC3NC(=O)c2cnccn2)cc1` (stereo not drawn)?
aSyn 5UTR act: -67.8*

What do the screens show for `CCOc1ccc2nc(/N=C/c3c(C)[nH]n(-c4ccccc4)c3=O)sc2c1`?
aSyn 5UTR act: -144.3*

What do the screens show for `CCN(CC)CCN1C(=O)/C(=C\c2ccc(Cl)c([N+](=O)[O-])c2)SC1=Nc1ccc(OC)cc1`?
aSyn 5UTR act: 73.8

Results for O=S1(=O)C=C(Sc2nnc(-c3ccccc3)o2)c2ccccc21 ?
aSyn 5UTR act: -117.5*

Results for Cc1ccc(N/C=C(/C#N)c2ccsc2)cc1 ?
aSyn 5UTR act: -174.9*

How did COc1ccccc1C(=O)COC(=O)/C=C/c1ccccc1 do in these assays?
aSyn 5UTR act: -69.0*

Results for CCOc1ccc2c(c1)c(N=Nc1cccc(C(=O)O)c1)c(O)n2C ?
aSyn 5UTR act: -179.4*

How did O=C(Nc1ccc2c(c1)oc1ccccc12)N1CCOCC1 do in these assays?
aSyn 5UTR act: -139.6*

How did CN(c1ccc(C(=O)NCCSC(C)(C)C)cc1)S(C)(=O)=O do in these assays?
aSyn 5UTR act: -81.1*

Results for O=C(Nc1ccon1)c1ccc(OC2CCCC2)cc1 ?
aSyn 5UTR act: -102.1*

Screening results from PubChem BioAssay.
